# Data: PubChem BioAssay
# Where “and” joins values, the source holds several entries; their conditions need not be identical. Equal entries are not always repeated. Unmarked numbers belong to inactive results. Calls of active or inactive are those of the source.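 The calls were made as follows, unless noted: active = luciferase signal above three times the same-plate solvent-only control wells; inactive = the rest.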 Starred links: 1 amine or outer side, 2 acyl side, 3 side chain; linkers in the order of their positions; H or OH if unused. Positions of bridges follow the written chain, without caps; N, C: chain ends. Non-standard residues stand in square brackets, D forms with d. Residues, ends and D or L forms follow the SMILES beside them. Chains are numbered I, II in the order given. Actinocin(9to1) = Cc1c2oc3c(C)ccc(C(=O)[*:1])c3nc-2c(C(=O)[*:2])c(N)c1=O; NMeV = CN[C@H](C(=O)O)C(C)C; Sar = CNCC(=O)O
# Experiments:
# [1] = target: NAD(+) hydrolase SARM1 (Homo sapiens) (UniProt Q6SZW1); assay: blocking NAD cleavage by SARM1 SAM-TIR – cell lysate, NAD-Glo luminescence (AID 1508614;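 active = compound whose remaining NAD level is above about 45 nM, limit read from the data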;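 also: higher remaining NAD means stronger inhibition of SARM1 NADase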); details: SAM-TIR HEK293T lysate NADase, at 1 µM, hits give high values
# NAD(+) hydrolase SARM1 (Homo sapiens), sequence (Q6SZW1 whole entry, looked up, the tested form may be a part): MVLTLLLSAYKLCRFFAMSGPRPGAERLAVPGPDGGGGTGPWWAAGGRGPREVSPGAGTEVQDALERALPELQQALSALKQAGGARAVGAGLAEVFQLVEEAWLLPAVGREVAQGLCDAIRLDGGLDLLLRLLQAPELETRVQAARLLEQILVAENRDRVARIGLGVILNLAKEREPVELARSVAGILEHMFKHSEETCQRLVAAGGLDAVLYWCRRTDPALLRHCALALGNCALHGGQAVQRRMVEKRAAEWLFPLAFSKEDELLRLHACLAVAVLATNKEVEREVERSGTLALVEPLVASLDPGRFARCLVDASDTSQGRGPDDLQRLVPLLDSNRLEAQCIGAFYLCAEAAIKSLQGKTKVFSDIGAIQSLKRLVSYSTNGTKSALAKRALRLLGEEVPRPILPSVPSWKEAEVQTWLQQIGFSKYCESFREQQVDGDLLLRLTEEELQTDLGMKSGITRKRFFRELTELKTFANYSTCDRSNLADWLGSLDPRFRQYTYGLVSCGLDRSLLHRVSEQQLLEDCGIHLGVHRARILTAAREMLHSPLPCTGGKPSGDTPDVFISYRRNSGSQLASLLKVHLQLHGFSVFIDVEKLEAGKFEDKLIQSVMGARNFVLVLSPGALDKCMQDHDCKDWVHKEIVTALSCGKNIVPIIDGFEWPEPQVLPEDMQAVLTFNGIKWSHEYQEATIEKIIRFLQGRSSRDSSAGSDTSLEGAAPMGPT
# [2] = target: Mitogen-activated protein kinase 7 (Homo sapiens) (UniProt Q13164); assay: Gal4-ERK5 driven luciferase induction – cell-based, HTS, primary screen (AID 1508626); details: HeLa Gal4-ERK5 transactivation, 18 h, at 5 µM, hits give high values;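 also: luciferase driven by Gal4-ERK5 fusion binding five Gal4 sites before minimal TATA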
# Mitogen-activated protein kinase 7 (Homo sapiens), sequence (Q13164 whole entry, looked up, the tested form may be a part): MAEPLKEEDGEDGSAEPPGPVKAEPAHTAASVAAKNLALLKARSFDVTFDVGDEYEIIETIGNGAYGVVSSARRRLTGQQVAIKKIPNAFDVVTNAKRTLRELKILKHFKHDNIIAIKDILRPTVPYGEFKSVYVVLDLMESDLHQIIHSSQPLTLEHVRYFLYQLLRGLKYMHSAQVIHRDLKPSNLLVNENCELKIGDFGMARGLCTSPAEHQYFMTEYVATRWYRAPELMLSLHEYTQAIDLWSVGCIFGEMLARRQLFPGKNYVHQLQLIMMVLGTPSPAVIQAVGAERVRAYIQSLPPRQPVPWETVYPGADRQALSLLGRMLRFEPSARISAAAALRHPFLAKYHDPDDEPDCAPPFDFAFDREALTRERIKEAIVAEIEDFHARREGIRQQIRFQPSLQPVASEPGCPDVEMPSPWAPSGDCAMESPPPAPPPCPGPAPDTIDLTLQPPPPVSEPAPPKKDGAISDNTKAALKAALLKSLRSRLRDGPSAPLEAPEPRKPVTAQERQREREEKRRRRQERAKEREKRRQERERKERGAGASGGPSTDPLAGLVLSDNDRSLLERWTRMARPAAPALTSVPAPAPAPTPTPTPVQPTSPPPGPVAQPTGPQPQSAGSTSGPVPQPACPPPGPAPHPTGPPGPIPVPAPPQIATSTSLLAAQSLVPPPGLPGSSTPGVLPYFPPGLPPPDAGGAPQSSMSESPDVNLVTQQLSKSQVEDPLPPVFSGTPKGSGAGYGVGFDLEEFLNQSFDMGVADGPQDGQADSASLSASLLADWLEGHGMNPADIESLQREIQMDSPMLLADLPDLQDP
# [3] = galactose survival enhancers in mitochondrial complex I cybrids – cell-based, galactose medium, ATP luminescence, primary screen (AID 1645843;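 active = z-score of at least 1.8 in each of two replicates, scored against plate mean and spread of sample wells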;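 also: positive z means more ATP and so rescue of galactose-driven cybrid death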); details: complex I mutant cybrid cells, 72 h, hits give high values
SMILES,remaining NAD [1] [nM],luciferase signal [2],z-score [3]
Cn1c(=O)c2c(ncn2CC(O)CO)n(C)c1=O (stereo not drawn),10,20 AU,–
O=C1c2c(O)cccc2Cc2cccc(O)c21,10,180 AU,–
NC[C@H]1O[C@H](O[C@H]2[C@H](O)[C@@H](O[C@H]3O[C@H](CO)[C@@H](O)[C@H](N)[C@H]3O)[C@H](N)C[C@@H]2N)[C@H](N)[C@@H](O)[C@@H]1O,10,76 AU,–
CO[C@@]1(NC(=O)C(C(=O)O)c2ccc(O)cc2)C(=O)N2C(C(=O)O)=C(CSc3nnnn3C)CO[C@@H]21 (stereo partly drawn),10,32 AU,–
CCN(CC)Cc1cc(Nc2ccnc3cc(Cl)ccc23)ccc1O,10,60 AU,–
C[C@@H]1C[C@H]2[C@@H]3C[C@H](F)C4=CC(=O)C=C[C@]4(C)[C@@]3(F)[C@@H](O)C[C@]2(C)[C@@]1(O)C(=O)CO,10,116 AU,–
CCN(CC)CCOC(=O)C(c1ccccc1)C1CCCCC1 (stereo not drawn),10,52 AU,–
CN1CCN(C(c2ccccc2)c2ccccc2)CC1,10,124 AU,–
O=C1C(O)=C(O)C(=O)C(O)=C1O,10,20 AU,–
Cc1cc(=O)n(-c2ccccc2)n1C,10,116 AU,–
CCCCOC(=O)c1ccc(N)cc1,10,56 AU,–
CCOC(=O)NNc1nncc2ccccc12,10,36 AU,–
O=c1[nH]cnc2c1ncn2[C@@H]1O[C@H](CO)[C@@H](O)[C@H]1O,10,44 AU,–
Nc1ncnc2c1ncn2[C@@H]1O[C@H](COP(=O)(O)O)[C@@H](O)[C@H]1O,10,292 AU (active),–
CCCCCCc1ccc(O)cc1O,10,20 AU,–
CCN(CC)CCNc1ccc(CO)c2sc3ccccc3c(=O)c12,10,36 AU,–
COc1ccc(C(=O)c2ccccc2)c(O)c1,10,36 AU,–
CCN(CCCc1ccccc1)CCCc1ccccc1,10,48 AU,–
CC(=O)OCC(=O)[C@H]1CC[C@H]2[C@@H]3CCC4=CC(=O)CC[C@]4(C)[C@H]3CC[C@]12C,10,60 AU,–
Cc1cc(C)cc(OCC2CNC(=O)O2)c1 (stereo not drawn),10,72 AU,–
CCN(CC)C(=O)c1cccc(C)c1,10,68 AU,–

SMILES,remaining NAD [1] [nM],luciferase signal [2],z-score [3]
CCCCOc1cc(C(=O)NCCN(CC)CC)c2ccccc2n1,10,40 AU,–
C[C@@H]1C[C@H]2[C@@H]3CCC4=CC(=O)C=C[C@]4(C)[C@@]3(F)[C@@H](O)C[C@]2(C)[C@@]1(O)C(=O)COP(=O)(O)O,10,32 AU,–
O=C(CCBr)N1CCN(C(=O)CCBr)CC1,10,92 AU,–
C[C@]12CCC(=O)C=C1CC[C@@H]1[C@@H]2[C@@H](O)C[C@@]2(C)[C@H]1CC[C@]2(O)C(=O)COP(=O)(O)O,10,72 AU,–
Nc1ccc(S(=O)(=O)Nc2nccs2)cc1,10,84 AU,–
Nc1ccc(S(=O)(=O)Nc2ccc(Cl)nn2)cc1,10,168 AU,–
C[C@H](N)[C@H](O)c1cccc(O)c1,10,40 AU,–
CCC(=O)O[C@H]1[C@H](O[C@@H]2[C@@H](C)[C@H](O[C@H]3C[C@@](C)(OC)[C@@H](O)[C@H](C)O3)[C@@H](C)C(=O)O[C@H](CC)[C@@](C)(O)[C@H](O)[C@@H](C)C(=O)[C@H](C)C[C@@]2(C)O)O[C@H](C)C[C@@H]1N(C)C,10,180 AU (active),–
O=C1c2cccc(O)c2C(=O)c2c(O)cccc21,10,176 AU,–
CCOC(N)=O,10,24 AU,–
CCCCC1C(=O)N(c2ccccc2)N(c2ccc(O)cc2)C1=O (stereo not drawn),10,144 AU,–
"Cc1c2oc3c(C)ccc(C(=O)N[C@@H]4C(=O)N[C@H](C(C)C)C(=O)N5CCC[C@H]5C(=O)N(C)CC(=O)N(C)[C@@H](C(C)C)C(=O)O[C@@H]4C)c3nc-2c(C(=O)N[C@@H]2C(=O)N[C@H](C(C)C)C(=O)N3CCC[C@H]3C(=O)N(C)CC(=O)N(C)[C@@H](C(C)C)C(=O)O[C@@H]2C)c(N)c1=O (I: T[dV]P[Sar][NMeV] / II: T[dV]P[Sar][NMeV]; ester I:1-I:C, II:1-II:C; linker I:N-II:N via Actinocin(9to1))",10,16 AU,–
Nc1ccc(S(=O)(=O)Nc2cnc3ccccc3n2)cc1,10,84 AU,–
C=C1c2cccc(O)c2C(O)=C2C(=O)[C@]3(O)C(O)=C(C(N)=O)C(=O)[C@@H](N(C)C)[C@@H]3[C@@H](O)[C@H]12,10,40 AU,–
Cc1cc(O)cc(C)c1Cl,10,32 AU,–
C[N+]1(C)[C@@H]2CC(OC(=O)[C@H](CO)c3ccccc3)C[C@H]1[C@@H]1O[C@@H]12 (stereo partly drawn),10,32 AU,–
O=C(O)c1cc(=O)c2ccccc2o1,10,52 AU,–
Cc1c(Nc2ncccc2C(=O)O)cccc1C(F)(F)F,10,44 AU,–
OCc1ccccc1O,10,28 AU,–
NC(=O)NC1NC(=O)NC1=O (stereo not drawn),10,72 AU,–
C1CCC(C(CC2CCCCN2)C2CCCCC2)CC1 (stereo not drawn),10,140 AU,–

SMILES,remaining NAD [1] [nM],luciferase signal [2],z-score [3]
NC(=O)c1ccc([N+](=O)[O-])cc1Cl,10,180 AU,–
CC(=O)OCC(=O)[C@@]1(O)[C@H](OC(C)=O)C[C@H]2[C@@H]3CCC4=CC(=O)C=C[C@]4(C)[C@@]3(F)[C@@H](O)C[C@@]21C,10,96 AU,–
COc1ccc(C(=O)CC(=O)c2ccc(C(C)(C)C)cc2)cc1,10,44 AU,–
COc1ccc2cc1Oc1ccc(cc1)C[C@H]1c3c(cc4c(c3Oc3cc5c(cc3OC)CCN(C)[C@@H]5C2)OCO4)CCN1C,10,212 AU,–
Oc1ccc(Cl)cc1Cc1cc(Cl)ccc1O,10,72 AU,–
COc1cnc(NS(=O)(=O)c2ccc(N)cc2)nc1,10,40 AU,–
OC[C@H]1O[C@@H](O[C@@H]2[C@@H](CO)O[C@](O)(CO)[C@H]2O)[C@H](O)[C@@H](O)[C@H]1O,10,16 AU,–
O=c1oc2cc(O)ccc2s1,10,56 AU,–
COc1ccc(-c2cc(C(F)F)nn2-c2ccc(S(N)(=O)=O)cc2)cc1F,10,44 AU,–
CCn1cc(C(=O)O)c(=O)c2cnc(N3CCNCC3)nc21,10,56 AU,–
NC(=O)N/N=C/c1ccc([N+](=O)[O-])o1,10,36 AU,–
CO/N=C1\CN(c2nc3c(cc2F)c(=O)c(C(=O)O)cn3C2CC2)CC1CN (stereo not drawn),10,40 AU,–
O=C1OCCN1/N=C/c1ccc([N+](=O)[O-])o1,10,56 AU,–
CCC(=O)c1c(O)cc(O)cc1O,10,60 AU,–
CC(=O)Nc1cccc(O)c1,10,64 AU,–
CCCCOc1ccc(OCCCN2CCOCC2)cc1,10,36 AU,–
CN(C)CCOC(=O)C(c1ccccc1)C1(O)CCCC1 (stereo not drawn),10,104 AU,–
O=c1cc[nH]c(=S)[nH]1,10,100 AU,–
CC(=O)OCC(COC(C)=O)OC(C)=O,10,8 AU,–
CC(=O)Nc1ccc(S(=O)(=O)Nc2ccc([N+](=O)[O-])cc2)cc1,10,24 AU,–
Nc1ccc(S(=O)(=O)NC(=O)c2ccccc2)cc1,10,32 AU,–

SMILES,remaining NAD [1] [nM],luciferase signal [2],z-score [3]
Cc1ccc2c(Cl)cc(Cl)c(O)c2n1,10,32 AU,–
CCC[C@H](N[C@@H](C)C(=O)N1[C@H](C(=O)O)C[C@@H]2CCCC[C@@H]21)C(=O)OCC,10,156 AU,–
COCCCOc1cc(C[C@@H](C[C@H](N)[C@@H](O)C[C@H](C(=O)NCC(C)(C)C(N)=O)C(C)C)C(C)C)ccc1OC,10,68 AU,–
CC1(C)OC(=O)NC1=O,10,64 AU,–
NC(=O)NC(=O)Cc1ccccc1,10,160 AU,–
CN1CCCN=C1COC(=O)C(O)(c1ccccc1)C1CCCCC1 (stereo not drawn),10,80 AU,–
CN(C)CCc1c[nH]c2ccc(CS(=O)(=O)N3CCCC3)cc12,10,52 AU,–
CCOc1ccc2nc3cc(N)ccc3c(N)c2c1,10,32 AU,–
COc1ccc(C(=O)c2ccccc2O)c(O)c1,10,92 AU,–
NNc1nncc2ccccc12,10,280 AU (active),0.12
O=C(O)CCC(=O)Nc1ccc(S(=O)(=O)Nc2nccs2)cc1,10,28 AU,–
O=C(Nc1ccc([N+](=O)[O-])cc1Cl)c1cc(Cl)ccc1O,10,24 AU,-1.18
Oc1c(Cl)cc(Cl)c(Cl)c1Cc1c(O)c(Cl)cc(Cl)c1Cl,10,28 AU,-1.5
CC(N)CCCC(C)(C)O (stereo not drawn),10,160 AU,–
C=C[C@@]1(C)CC(=O)[C@]2(O)[C@@]3(C)[C@@H](O)CCC(C)(C)[C@@H]3[C@H](O)[C@H](OC(C)=O)[C@@]2(C)O1,10,44 AU,-0.315
CCCC(C(=O)OCCN(CC)CC)(c1ccccc1)c1ccccc1,10,60 AU,-1.28
CCN(CC)CCOCCOC(=O)C1(c2ccccc2)CCCC1,10,36 AU,-0.64 and -0.655
CCN(CC)CCNC(=O)c1cc(Br)c(N)cc1OC,10,60 AU,–
Clc1ccc2c(c1)CCc1cccnc1C2=C1CCNCC1,10,32 AU and 40 AU,-1.23 and -1.54
CC(=O)OCC1=C(C(=O)O)N2C(=O)[C@@H](NC(=O)CSc3ccncc3)[C@H]2SC1,10,32 AU,–
